Read-out in assay [1]: Collagen I, COL1A1 (gene 1277)
As to the kind of experiment: BSK_MyoF_CollagenI: BioMAP Diversity Plus: MyoF Assay for Collagen I Biomarker Activity (AID 2284238). The note with it: primary human lung fibroblasts. In outline: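 Collagen I levels measured by ELISA on human lung fibroblast cultures 24 h post-dosing, with curve fitting in the positive direction relative to DMSO; SRB staining of parallel wells marked cytotoxicity.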

Read-out in assay [2]: Actin alpha 1 (ACTA1), ACTA1 (gene 58)
As to the kind of experiment: BSK_MyoF_ACTA1: BioMAP Diversity Plus: MyoF Assay for Actin alpha 1 (ACTA1) Biomarker Activity (AID 2284244). As to conditions: primary human lung fibroblasts. In outline: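 MyoF fibroblast system (human lung); a-SMA quantified via ELISA at 24 h; DMSO-normalised, gain-of-signal endpoint.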

Assay [3] can be described thus: UKN2_HCS_IMR90_cell_viability: Viability Assessment in the University of Konstanz (UKN) Leist Lab Neural Crest Cell Migration Assay in human induced IMR90 Pluripotent Stem Cells (UKN2) (AID 2284233).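 Further: cells exposed to compound for 24 h after a 24 h migration phase.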 In outline: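 After calcein-AM/Hoechst staining, viability is quantified by high-content fluorescence imaging, relative to DMSO, in iPSC (IMR90)-derived neural crest cells. Exposure lasts 24 h, starting after a 24 h migration period on PLO/laminin/fibronectin coating.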

Assay [4] in a line: CCTE_Mundy_HCI_Cortical_NOG_NeuronCount: CCTE's Neurite Outgrowth Assay in rat cortical cells for Neuron Count, Mundy Lab (AID 2284236; active means hit-call score of the fitted dose curve at least 0.9, where 1 is the maximum;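 further: neurons counted by imaging betaIII-tubulin and Hoechst stained cortical cells; cells exposed to compound for about 48 hours before fixation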). The protocol:
CCTE_Mundy_HCI_Cortical_NOG is a multiplexed, cell-based-readout assay that uses rat primary cortical cells with measurements taken at 50.33 hours after chemical dosing in a microplate: 96-well plate.CCTE_Mundy_HCI_Cortical_NOG_NeuronCount is one of four components of the CCTE_Mundy_HCI_Cortical_NOG assay. It measures cell viability related to the number of neurons using High Content Imaging of fluorescently labelled markers.[…] Using a type of morphology reporter, loss -of-signal activity can be used to understand developmental effects.
Exposure starts 2 hours post-plating by adding 10 ul of the working solution to 90 ul of media in the wells for a 1/10 dilution. Forty-eight hours after chemical treatment cells are fixed by direct addition of 100 ul of warm (37C) Dulbecco's phosphate buffered saline (DPBS) fixative solution containing 8% paraformaldehyde, 8% sucrose, and 0.1% of 3 mg/ml Hoechst 33342 into each well. Primary antibodies are prepared by dilution in Immunocytochemical Staining Buffer (ISB), 10X Dulbecco's PBS, 0.1% Saponin, 5% Bovine Serum Albumin, 0.5% NaN3 (Sodium Azide) and betaIII-tubulin (rabbit anti-betaIII-tubulin, 1:800) followed by Alexa Fluor-488 secondary (1:500) to label neuronal cell bodies and neurites. A Cellomics ArrayScan VTi HCS Reader is used for automated image acquisition and analysis of neurite outgrowth.

Assay [5] can be described thus: CCTE_Mundy_HCI_Cortical_NOG_BPCount: CCTE's Neurite Outgrowth Assay in rat cortical cells for Branch Point Count, Mundy Lab (AID 2284237). Summed up: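 Measured 50.33 h after dosing, this morphology endpoint uses rat primary cortical cultures labelled for betaIII-tubulin. Branch points are quantified by high-content imaging, with DMSO as negative control and baseline.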

Assay [6] in a line: CCTE_Mundy_HCI_hNP1_Casp3_7: CCTE's Caspase-Glo 3/7 Assay in human neuroprogenitor cells for Apoptosis, Mundy Lab (AID 2284240). In outline:
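Apoptosis is scored by activated caspase-3/7 luminescence in WA09-derived neural progenitor cells, measured 26.5 h after chemical dosing. Values represent gain of signal relative to DMSO vehicle.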

Assay [7] in a line: CCTE_Mundy_HCI_hNP1_CellTiter: CCTE's Cell Titer-Glo 2 Assay in human neuroprogenitor cells for Viability, Mundy Lab (AID 2284241; active means hit-call score of the fitted dose curve at least 0.9, where 1 is the maximum;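 on AC50: a hit is a drop in ATP luminescence versus DMSO meaning reduced viability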). In outline:
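Human neural progenitor cells (hNP1, WA09-derived) were plated on poly-L-ornithine/laminin and grown 40 to 44 hours at 37 °C, 5% CO2 before chemical addition. Twenty-four hours later, ATP was measured by CellTiter-Glo luminescence; loss of signal versus DMSO indicates reduced viability.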
(Cellular ATP, detected with luciferase, serves as a proxy for viable cell number.)

Assay [8] is described as follows: CCTE_Mundy_HCI_Cortical_Synap_Neur_Matur_NeuronCount: CCTE's Synaptogenesis and Neurite Maturation Assay in rat cortical cells for Neuron Count, Mundy Lab (AID 2284242; active means hit-call score of the fitted dose curve at least 0.9, where 1 is the maximum). In outline: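 Measured at DIV 12: fluorescently labelled neurons (Hoechst nuclei, MAP2) in rat primary cortical cultures, counted by high-content imaging. AraC suppressed glia from DIV 5; DMSO served as negative control.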

The nature of assay [9]: TAMU_PeakParms_SingleDonor1434_QT: Texas A&M University (TAMU) 1.5-hr Human Induced Pluripotent Stem Cell (iPSC)-derived Cardiomyocytes Calcium (Ca+2) Flux Assay for Cardiotoxicity: QT (decay-rise ratio) (AID 2284235; active means hit-call score of the fitted dose curve at least 0.9, where 1 is the maximum). Summed up: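 Decay/rise ratio of calcium-flux fluorescence scored after 90 min exposure (37C) of donor 1434 iPSC cardiomyocytes to 0.2–100 uM (0.5% DMSO). Beat-cessation and severe-notch points removed; POD is EC05, a 5% rise over DMSO.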

A short description of assay [10]: TAMU_HCS_1.5hr_SingleDonor1434_Cytotoxicity: Cytotoxicity Assessment using High-content Screening (HCS) Fluorescent Imaging for the Texas A&M University (TAMU) 1.5-hr Human Induced Pluripotent Stem Cell (iPSC)-derived Cardiotoxicity Assay (AID 2284234; active means hit-call score of the fitted dose curve at least 0.9, where 1 is the maximum). Summed up: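 Nuclear counts from Hoechst 33342 imaging define cytotoxicity here, with EC10 (10% cell-count loss relative to DMSO) as point of departure. iPSC cardiomyocytes received 0.2-100 uM test chemical in 0.5% DMSO for 1.5 h at 37 C.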

This note sets out measurements from PubChem BioAssay (EPA / NIEHS).

Inconclusive results are not listed. A structure can be active in one record and inactive in another. Activity calls are given as the source filed them. How the source made its calls, unless noted: active means hit-call score of the fitted dose curve at least 0.9, where 1 is the maximum; inactive means score below 0.9.

In the case of `C=CCOCC(O)CCl` (stereo not given), the outcome in assay [1] and in [2] was inactive.

For `CC(C)C(=O)C(C)C`, the outcome in [1] and in assay [2] was inactive.

With `CCCCC(CC)COC(=O)c1ccccc1O` (stereo not given), in [1], the AC50 (as a rule, the midpoint of the concentration-response curve, whichever way the signal moves) was 14.5 µM (active). The result in assay [2] was inactive.

In the case of `CCCCCCCCc1ccc(Nc2ccc(CCCCCCCC)cc2)cc1`, the outcome in assay [1] and in assay [2] was inactive.

As for `O=c1c2ccccc2oc2ccccc12`, the outcome in assay [1] and in [2] was inactive.

Take `CC1OC1C1CCC2(C)OC2C1` (stereo not given): the outcome in assay [1] and in assay [2] was inactive.

With `Nc1ncn([C@@H]2O[C@H](CO)[C@@H](O)[C@H]2O)c(=O)n1`, the AC50 in assay [3] was 6.91 µM (active); in assay [6] it was 5.45 µM (active); in assay [7], 2.78 µM (active). Moreover, the call in [3], in [4], in [5], in [7] and in assay [8] was inactive.

On to `C=CC(=O)OCC(Br)CBr` (stereo not given), for which the concentration at half-maximal activity (AC50) in assay [1] and in assay [2] was 20 µM (active) throughout.

For the compound `C/C=C\C/C=C/CCCCCCCCOC(C)=O`, in assay [1], the outcome was inactive. Further, the AC50 in assay [2] is 31.9 µM (active).

Turning to `CC1(C)S[C@@H]2[C@H](NC(=O)COc3ccccc3)C(=O)N2[C@H]1C(=O)O`, the outcome in assay [4], in assay [5] and in [6] was inactive.

In the case of `O=C(Cl)c1cc(C(=O)Cl)cc(C(=O)Cl)c1`, the AC50 was 30.7 µM (active) in assay [1] and 35.1 µM (active) in [2].

In the case of `CCOc1nc(F)cc2nc(S(=O)(=O)Nc3c(Cl)cccc3C(=O)OC)nn12`, the result in [1] and in [2] was inactive.

For the compound `CC(C)(c1cc(Br)c(OCCO)c(Br)c1)c1cc(Br)c(OCCO)c(Br)c1`, the values for the AC50 in assay [1] and in assay [2] were 6.65 µM (active) and 10.7 µM (active), respectively.

Regarding `CCCCCCCCCCCCCCCC[N+](C)(C)CC`, the AC50 in assay [1] was 0.64 µM (active); in assay [2] it was 0.757 µM (active).

As for `COCc1c(C(C)C)nc(C(C)C)c(/C=C/[C@@H](O)C[C@@H](O)CC(=O)O)c1-c1ccc(F)cc1`, the values for the AC50 in [1] and in assay [2] were 9.2 µM (active) and 0.0484 µM (active), respectively.

As to `C#CC1(O)CC[C@H]2[C@@H]3CCC4=CCCC[C@@H]4[C@H]3CC[C@@]21C` (stereo not given in full), the half-maximal activity concentration (AC50) is 22.4 µM (active) in assay [1] and 32.2 µM (active) in assay [2].

With `S=C(NC1CCCCC1)NC1CCCCC1`, the result in [1] and in assay [2] was inactive.

In the case of `CCCCC/C=C\C/C=C\CCCCCCCC(=O)OC`, the AC50 in assay [1] was 27.1 µM (active); in assay [2], 29.4 µM (active).

`O=Nc1ccc(O)cc1`: the result in [1] and in assay [2] was inactive.

On to `CCO[Si](CCCN=C=O)(OCC)OCC`, for which the result in assay [1] and in assay [2] was inactive.

`COc1ccc2nc(N)sc2c1`: the result in assay [1] and in assay [2] was inactive.

As to `c1ccc2c(c1)ccc1ncccc12`, the result in [1] and in assay [2] was inactive.

Consider `O=C(O)CCCC[C@@H]1SC[C@@H]2NC(=O)N[C@@H]21`, for which, in assay [9], the outcome was inactive.

Consider `N[C@H]1C(O)O[C@H](CO)[C@H](O)[C@@H]1O` (stereo not given in full), for which the call in assay [5], in assay [6] and in [7] was inactive.

`c1ccc2c(c1)ccc1cc3c(ccc4ccccc43)cc12`: the result in assay [10], in [1] and in assay [2] was inactive.

As to `O=C(Nc1ccccc1SSc1ccccc1NC(=O)c1ccccc1)c1ccccc1`, the result in assay [1] and in assay [2] was inactive.

As to `CCCCNc1ccc(NCCCC)c2c1C(=O)c1ccccc1C2=O`, the outcome in assay [1] and in assay [2] was inactive.

With `C=CC=CC=CCCCCC`, the result in [1] and in [2] was inactive.

Turning to `c1ccc(-c2ccccn2)nc1`, the result in [1] and in [2] was inactive.

As for `N#[N+]c1ccc2c(S(=O)(=O)[O-])cccc2c1O`, the result in assay [1] and in assay [2] was inactive.

In the case of `C=CCOc1c(Br)cc(Br)cc1Br`, the AC50 in assay [1] is 20 µM (active); in assay [2], 24.4 µM (active).
